Drawing on PubChem BioAssay AID652104 (National Center for Advancing Translational Sciences (NCATS), 2013), this text covers Potency and growth rescue (activation) for 99 compounds.

In all, about 410,000 compounds went through this assay and about 7,200 (1.8%) were called active. A call without a number means that no potency is given here. About 7% were inconclusive and are not listed. For the sample, actives were picked, then their nearest neighbours and some compounds at random. A number with no mark means an inactive call. The call rests on the fitted dose curve; in most records, active means well fitted activation curve with a large enough effect; inconclusive means small, poorly fitted or top-dose-only effect, or another doubt; inactive means no such curve, though single readings can be large or run the other way.
Potency means the concentration at half of the fitted maximal effect.

The experiment is described as follows: qHTS of TDP-43 Inhibitors. Further: nearly all actives have a fitted effect of over 50% in size. The note with it: TDP-43 expressing yeast growth rescue, BacTiter-Glo, 24 h; series mostly up to 46.1 µM. An excerpt: The goal of this project is to identify new chemical probes capable of reversing the toxicity associated with TDP-43 which is associated with frontotemporal lobar degeneration and amyotrophic lateral sclerosis. These compounds will provide a complementary approach to deciphering the tangled mechanisms of toxicity and protection that we have uncovered through genome-wide genetic screens and are beginning to uncover in a large-scale proteomics analysis with mass spectroscopy.
To this end, a miniaturized assay was developed to be screened against the Molecular Libraries Small Molecule Repository (MLSMR) to discover TDP-43 inhibitors. Please note that in the set-up this yeast-based assay compounds that inhibit as TDP-43, have a read-out as activators.
NIH Chemical Genomics Center [NCGC]
NIH Molecular Libraries Probe Centers Network [MLPCN]
Assay Submitter (PI): Susan Lindquist, Whitehead Institute/MIT
Dispense 2.5 microL yeast galactose medium per 1536-well plate, pin compound, dispense 2.5 microL TDP-43 expressing yeast in galactose medium at OD600=0.02 (pregrown in raffinose medium to mid-log phase) per well, incubate for 24 hr at 30 deg C, and cell growth will be measured using 5 microL of Bactiter/Glo reagent to entire plate and read using Luminescence Protocol in ViewLux.
With `CCCC12CN3CC(CCC)(CN(C1)C3c1c[nH]c3ccc(OC)cc13)C2=O` (centres undefined), the Potency result is “inactive”.

On to `CCN(C(=O)Cc1c(C(=O)O)n(CC)c2ccccc12)c1ccccc1C`, for which the Potency was 25.1 µM (active).

Turning to `O=C(Nc1ccc(-c2nc3cc(NC(=O)c4ccccc4Cl)ccc3o2)cc1)c1ccccc1Cl`, the Potency entry is “inactive”.

For the compound `O=C(O)CCC(=O)NCc1ccc(C(=O)O)cc1`, the Potency result was “inactive”.

`COc1ccc2ncc3c(-c4ccc(C)c(C)c4)nn(CC(=O)NC4CCCC4)c3c2c1`: the Potency result was “inactive”.

In the case of `O=C(COc1ccc2ccccc2c1)N1CCN(C(=O)c2cccs2)CC1`, the Potency entry was “inactive”.

With `CCCCn1cc(S(=O)(=O)c2ccc(OCC)cc2)c(=O)c2cc(OC)c(OC)cc21`, the Potency entry is “inactive”.

In the case of `Oc1c(C(c2ccccc2Cl)N2CCOCC2)sc2nc(-c3ccco3)nn12` (centres undefined), the Potency entry was “inactive”.

`O=C1C2C3C=CC(C3)C2C(=O)N1c1ncc([N+](=O)[O-])s1` (centres undefined): the Potency was 14.1 µM (active).

Consider `Cc1nc(N)sc1-c1ccccc1`, for which the Potency entry was “inactive”.

For the compound `CC(Nc1ccc([N+](=O)[O-])cc1[N+](=O)[O-])c1ccccc1` (centres undefined), the Potency is 12.6 µM (active).

As to `Cc1ccc(CN2CCC(CNC(=O)c3cnn(-c4ccc(C)cc4)c3C3CCN(C(=O)OC(C)(C)C)CC3)CC2)cc1`, the Potency entry was “inactive”.

Take `CC1Cc2ccccc2N1C(=O)CSc1nnc(C2CC2)n1C` (centres undefined): the growth rescue (activation) is 1.9% [at 9.22 µM].

For `Cc1cccc2nc(-c3ccc(Cl)s3)c(Nc3ccc4c(c3)OCCO4)n12`, the Potency entry was “inactive”.

Consider `Cc1cccc(NC(=O)N2CCN(C)c3ncccc32)c1C`, for which the Potency entry is “inactive”.

`Cc1ccn2c(Nc3ccc4c(c3)OCCO4)c(-c3ccc(C)s3)nc2c1`: the Potency entry is “inactive”.

For `Cc1ccccc1C(=O)OC1OC(=O)C(Cl)=C1Nc1ccccc1` (centres undefined), the Potency is 22.4 µM (active).

For `CCCCOc1ccc(CN2C(=O)C(=O)c3cc(Br)cc(C)c32)cc1OC`, the Potency entry was “inactive”.

Take `COC(=O)c1cc2occc2n1Cc1nc(-c2ccc(C)cc2)oc1C`: the Potency result is “inactive”.

Consider `O=C(NCC(c1ccco1)S(=O)(=O)c1cccs1)c1ccc(F)cc1` (centres undefined), for which the Potency result is “inactive”.

Consider `COc1ccc(C2CC(c3cccs3)=Nc3ccccc3S2)cc1OC` (centres undefined), for which the Potency entry is “inactive”.

Consider `CCN1CCN(CCCNC(=O)c2ccc3c(c2)sc2nc(-c4ccc(OC)cc4)cn23)CC1`, for which the Potency entry was “inactive”.

As to `CCc1ccccc1NC(=O)CSc1nnc(-c2ccccc2)c(-c2ccccc2)n1`, the Potency result is “inactive”.

With `O=C(NCCc1ccccc1)c1ccc2c(c1)N(Cc1ccccc1)C(=O)c1ccccc1S2(=O)=O`, the Potency result was “inactive”.

For `Cc1c(Cl)cccc1NC(=O)C(=O)NCCc1csc2nc(-c3ccccc3F)nn12`, the Potency result is “inactive”.

With `O=C(c1ccc2c(c1)N(Cc1ccccc1F)C(=O)c1ccccc1S2(=O)=O)N1CCOCC1`, the Potency result was “inactive”.

On to `CCCC12CN3CC(C)(CN(C1)C3c1ccccc1Cl)C2=O` (centres undefined), for which the Potency result is “inactive”.

For the compound `Cc1c(NS(=O)(=O)c2ccc(Cl)cc2)c(=O)n(-c2ccccc2)n1C`, the Potency entry is “inactive”.

As for `COc1ccc(C(=O)NC2CCCc3c2cnn3-c2cccc(C)c2C)c(OC)n1` (centres undefined), the Potency was 15.8 µM (active).

In the case of `CCC(=O)N1CCc2cc(CNS(=O)(=O)c3ccc(Br)s3)ccc21`, the Potency was 11.2 µM (active).

For the compound `CCOC(=O)C(=Cc1ccccc1)C(=O)c1ccccc1`, the Potency is 6.31 µM (active).

For the compound `Cc1ccc(-n2cc3ccc([N+](=O)[O-])cc3n2)cc1`, the Potency was 15.8 µM (active).

For the compound `COC(=O)CSc1ncnc2c1cnn2-c1ccc(C)cc1C`, the Potency was 17.8 µM (active).

For the compound `COc1ccc(S(=O)(=O)c2cn(C)c3cc(N4CCCCC4)c(F)cc3c2=O)cc1`, the Potency entry is “inactive”.

Regarding `COc1ccccc1N1CCN(CCCCOc2ccc(F)cc2)CC1`, the Potency entry is “inactive”.

For the compound `Cc1nc2sc(C(=O)c3ccccc3)c(N)c2c2c1CCCC2`, the Potency is 22.4 µM (active).

Consider `CC(C)C1CC2=C(C(=O)OC(C)(C)O2)C(c2ccc(F)cc2)O1` (centres undefined), for which the Potency result was “inactive”.

In the case of `CN(C)c1ccc(-c2nnc(-c3cccnc3)o2)cc1`, the Potency was 10 µM (active).

Take `O=C(Nc1cc(-c2nc3ncccc3o2)ccc1Cl)c1ccco1`: the Potency entry was “inactive”.

With `c1ccc(Nc2n[nH]nc2-c2ccccc2)cc1`, the Potency was 12.6 µM (active).

In the case of `O=C(Cn1nc(Cc2cccnc2)c2ccccc2c1=O)N1CCN(c2ccccc2F)CC1`, the Potency entry is “inactive”.

As to `COc1cccc(CNC(=O)C(=O)NCC(c2cccs2)S(=O)(=O)c2ccccc2)c1` (centres undefined), the Potency result was “inactive”.

Turning to `Cc1cccc(-n2c(C)cc(/C=N/NC(N)=S)c2C)c1`, the Potency was 35.5 µM (active).

As for `O=C(CSc1oc(-c2ccc(F)cc2)nc1S(=O)(=O)c1ccc(Br)cc1)NC1CCCCC1`, the Potency entry is “inactive”.

`Cn1cc(S(=O)(=O)NC(c2ccccc2)c2ccccc2)c(=O)n(C)c1=O`: the Potency entry was “inactive”.

On to `COC(=O)[C@]1(S(=O)(=O)c2ccccc2)C[C@@H]2ON=C(c3ccc(OC)cc3)[C@@H]2C1`, for which the Potency is 17.8 µM (active).

On to `CC(C)CNc1ncnc2c1nnn2C`, for which the Potency entry was “inactive”.

Regarding `CC(C)CNC(=O)COC(=O)c1ccccc1OCC(=O)Nc1ccc(Br)cc1`, the Potency result was “inactive”.

For `Cc1cc(C(=O)CCl)c(C)n1CC1COc2ccccc2O1` (centres undefined), the Potency was 20 µM (active).

`N/C(=N\OC(=O)CCc1ccccc1)c1cccnc1`: the Potency entry was “inactive”.

For `COc1ccc(-c2cn3c(n2)sc2cc(C(=O)Nc4ccccc4F)ccc23)cc1`, the Potency entry was “inactive”.

`COc1ccc(CN2CCCC(CNC(=O)c3ccc(F)cc3)C2)cc1OC` (centres undefined): the growth rescue (activation) was -11.7% [at 0.397 µM].

As to `COc1ccc(Nc2nc(NCc3ccco3)nc(N/N=C/c3ccccc3Cl)n2)cc1`, the Potency is 17.8 µM (active).

On to `CC(C)Cn1c(-c2ccc(S(=O)(=O)N3CCOCC3)cc2)csc1=Nc1cc(Cl)ccc1Cl`, for which the Potency entry was “inactive”.

With `O=C(Nc1cccc(F)c1)NC1CCCc2ccccc21` (centres undefined), the Potency is 12.6 µM (active).

For the compound `O=S(=O)(c1ccccc1)N1CCC(c2ccccc2)CC1`, the Potency result is “inactive”.

Turning to `Oc1ccc(-c2nncn2-c2ccccc2)cc1`, the Potency result is “inactive”.

As for `CSc1ccccc1-c1nnc(NC(=O)c2ccc3c(c2)OCCO3)o1`, the Potency entry is “inactive”.

For `Cc1ccc2c(c1)N(C(=O)CCC(=O)NCc1ccccc1F)CC(C)O2` (centres undefined), the Potency result was “inactive”.

In the case of `COc1ccc2c(c1)CCc1c(C(=O)N3CCCC3)noc1-2`, the Potency entry is “inactive”.

As for `Cc1ccc2nc(COc3cccc(NC(=O)c4cccc(Cl)c4)c3)cc(=O)n2c1`, the Potency result was “inactive”.

`COC(=O)c1cc2c(N)c(C(=O)c3ccc(Cl)cc3)sc2nc1C(OC)OC`: the Potency entry was “inactive”.

`COc1cc(Nc2nc(-c3ccc(OC)c(OC)c3)nc3ccccc23)cc(OC)c1`: the Potency entry was “inactive”.

Regarding `Cc1ccc(S(=O)(=O)N2CCc3cc(C(=O)Nc4ccc(Cl)cc4C)ccc32)cc1`, the Potency entry is “inactive”.

As to `COc1ccc2c(c1)CCc1c(C(=O)Nc3cc(C)ccc3O)noc1-2`, the Potency result is “inactive”.

With `CCN(CCCNC(=O)Cn1ncc2c([nH]c3ccccc32)c1=O)c1cccc(C)c1`, the Potency result is “inactive”.

For `CC(c1ccco1)N(C(=O)Nc1ccccc1)C1CCCCC1` (centres undefined), the Potency result was “inactive”.

Consider `Cc1ccc(C(=O)N/N=C\c2cc(Br)c(Br)o2)cn1`, for which the Potency result is “inactive”.

For `Cc1cccc(Cn2c(CN3CCC(C(=O)NCc4ccccc4Cl)CC3)cc3ccccc32)c1`, the Potency entry was “inactive”.

`CC1CCN(c2nc3ccc(C(=O)N4CCN(c5ccccc5)CC4)cc3s2)CC1`: the Potency result was “inactive”.

Consider `CCOc1ccc(C(=O)/C=C/c2cn(CC(O)CN3CCCCCC3)c3ccccc23)cc1` (centres undefined), for which the Potency entry is “inactive”.

For `CCOc1ccc(-c2ccc(SCC(=O)N3CCOCC3)nn2)cc1`, the Potency result is “inactive”.

For `COc1cccc2c1CCC(NC(C)=O)C2=O` (centres undefined), the Potency result was “inactive”.

With `Cc1oc2ncnc(N3CCOCC3)c2c1C(=O)NCCc1ccccc1`, the Potency result was “inactive”.

Turning to `Cc1ccc2nc(NC(=O)c3nc(SCc4ccccc4F)ncc3Cl)sc2c1`, the Potency result is “inactive”.

Take `O=C(c1cnn(-c2ccc(Cl)cc2)c1)c1ccccc1O`: the Potency entry was “inactive”.

For `CC(=O)N1c2ccccc2CC1C(=O)N1CCN(c2ccc(F)cc2)CC1` (centres undefined), the Potency entry was “inactive”.

As for `Cc1ccccc1N(C(=O)CNC(=O)c1cccs1)C(C(=O)NC1CCCC1)c1ccncc1` (centres undefined), the Potency result was “inactive”.

For the compound `COc1ccc(CN2CCOC2=O)cc1OC`, the Potency result was “inactive”.

Turning to `COc1cc(NC(=O)Cn2nc(-c3ccc(C)c(C)c3)ccc2=O)cc(OC)c1`, the Potency entry is “inactive”.

Regarding `Cc1cccc(NC(=O)C2CCN(S(=O)(=O)c3c(C)noc3/C=C/c3ccco3)CC2)c1`, the Potency entry was “inactive”.

Regarding `S=c1[nH]nc2c3c4c(sc3ncn12)CCCC4`, the Potency is 4.47 µM (active).

For the compound `C=CCSc1nnc(Cn2c(=O)sc3ccccc32)n1C`, the Potency entry was “inactive”.

`Cc1ccccc1NC(=O)CSC1=NCCN1`: the Potency entry was “inactive”.

Take `CN(c1ccccc1)S(=O)(=O)c1cc(C(=O)OCC(=O)N2CCN(C(=O)c3ccco3)CC2)ccc1Cl`: the Potency entry is “inactive”.

Regarding `CCCn1c(C(C)Nc2nc(-c3ccc(C)cc3)cs2)nc2cc(Cl)c(N3CCCCC3)cc21` (centres undefined), the Potency entry is “inactive”.

For `CCc1ccc(NC(=O)c2cc(S(=O)(=O)NC3CCCCCC3)ccc2F)cc1`, the Potency entry was “inactive”.

Turning to `CCCCNc1c(-c2cccc(Sc3ccc(OC)cc3)c2)nc2ccccn12`, the Potency result was “inactive”.

In the case of `COc1ccc(CCNS(=O)(=O)c2cccc([N+](=O)[O-])c2)cc1`, the growth rescue (activation) is -3.92% [at 1.82 µM].

For `CCc1ccccc1N1CC(c2nc3ccccc3n2CCCCOc2ccccc2)CC1=O` (centres undefined), the Potency entry is “inactive”.

Consider `O=C(N/N=C\c1ccc(-c2ccc(Cl)c(Cl)c2)o1)C(=O)N1CCCC1`, for which the Potency result was “inactive”.

Turning to `CCCCN(CC)CCCNC(=O)c1nn(C)c2c1CS(=O)(=O)c1ccccc1-2`, the Potency entry is “inactive”.

On to `COc1ccc(-c2cn3nc(N4CCC(C(=O)Nc5cccc(C)c5C)CC4)sc3n2)cc1`, for which the Potency entry is “inactive”.

On to `CC(NC(=O)c1cc(Sc2ccc(F)cc2F)nc2ccccc12)c1ccccc1` (centres undefined), for which the Potency result is “inactive”.

Turning to `O=C(/C=C/c1ccccc1)N1CCN(Cc2cc(=O)n3nc(-c4ccccc4F)sc3n2)CC1`, the Potency result is “inactive”.

With `Cc1ccc(-c2c3c(=O)n(C)c(=O)n(C)c3cn2-n2cnnc2)cc1`, the Potency entry was “inactive”.

For the compound `O=C(Nc1ccc2c(c1)OCCO2)C1CCCC1`, the Potency entry is “inactive”.

Consider `O=C(CCn1c(=O)c2sccc2n(Cc2ccc(F)cc2)c1=O)NCc1ccc2c(c1)OCO2`, for which the Potency result is “inactive”.

`CCCn1nc(C(=O)OCc2nc(N)nc(Nc3ccccc3C)n2)c2ccccc2c1=O`: the Potency result is “inactive”.
